Assay outcomes deposited in PubChem BioAssay by National Center for Advancing Translational Sciences (NCATS).
Pf growth 48h: inhibits P. falciparum growth in the first generation, 48 h | Potency, µM (top dose mostly 28.7 µM), without a hit: at the highest dose activity change, negative = inhibition, hits mostly inhibitors | P. falciparum luciferase growth in erythrocytes, 48 h | AID 504832 | 5.9% of 310,000 active; note: % is set by controls: 0 for no effect and ±100 for the full control effect
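Luciferase-expressing parasites in RBCs, 2% Hct / 0.1% parasitemia final; RPMI 1640 + 0.5% Albumax; 37 C, 5% CO2, one generation; luminescence read-out, lower signal = inhibition.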
Sm TGR inh: inhibitors of Schistosoma mansoni thioredoxin glutathione reductase; Q962Y6; purified TGR, DTNB reduction, TNB absorbance 405 nm; Potency, µM (series often up to 114 µM), without a hit: top-dose activity change, negative = inhibition, hits mostly inhibitors; 3% of 360,000 active; AID 485364; note: % is set by controls: 0 for no effect and ±100 for the full control effect; nearly all actives have a fitted effect of over 60% in size
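TGR 20 nM + NADPH 100 uM (dispensed conc.), cpd preinc 15 min RT; start with NADPH (500 uM addition) then DTNB (15 mM addition). Kinetic TNB absorbance, 405 nm filter. Four-parameter Hill fit across titration.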
NS1 inh: inhibitors of influenza NS1 protein function. Potency, µM (series often up to 46.1 µM), for the others: at the highest dose activity, positive = more growth. 0.4% of 270,000 active. AID 2326; calls by dose curve; note: actives are rising curves; nearly all actives have a fitted effect of over 50% in size
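Recovery from NS1-induced slow growth read by OD600 in budding yeast switched to galactose assay medium (pH 6.0, -URA) at 1:100 dilution. Compound 23 nl per well; the matching strain lacking NS1 serves as control.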
AMA1-RON2 inh: disrupts binding of P. falciparum AMA1 to RON2; AlphaScreen AMA1-biotinylated RON2 peptide binding; Potency, µM (doses to about 58.2 µM), for inactives: at the top dose activity change, negative = inhibition, actives largely listed as inhibitors; 0.2% of 360,000 active;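 note: 0% = vehicle wells and -100% = peptide control; nearly all actives have a fitted effect of over 45% in size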
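AMA1 (3D7) with his tag at 25 nM final met compounds first, then biotinylated RON2 peptide at 25 nM; detection used donor plus acceptor beads, 10 µg/mL apiece, read by AlphaScreen after 30 min at room temperature.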
Pf growth 96h: P. falciparum growth inhibition at 96 hours. P. falciparum luciferase reporter growth, 96 h. Potency, µM (doses to about 28.7 µM), without a hit: at the highest dose activity change, negative = inhibition, most hits filed as inhibitors. 6.9% of 320,000 active. AID 504834; note: % is set by controls: 0 for no effect and ±100 for the full control effect
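Cell-based qHTS: luciferase-tagged P. falciparum in erythrocytes (2% hematocrit, 0.05% parasitemia final) incubated with compounds for 96 hours, 37 C, 5% CO2; luciferase detection reagent then added and luminescence measured.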
* = called active by the depositor; ? = inconclusive; / = not tested or not shown; [ ] = another dose, or the depositor's remark. Sampled rows, rich in hits. Any-hit rate of the full collection: about 11%. Unless noted, calls come from the whole dose curve; as a rule, active = well fitted curve in the direction sought with a large enough effect; inconclusive = small, poorly fitted or top-dose-only effect, or another doubt; inactive = no such curve, though single readings can be large; an effect the other way counts as inactive or inconclusive. Potency is the fitted concentration of half-maximal effect.

SMILES	Pf growth 48h	Sm TGR inh	NS1 inh	AMA1-RON2 inh	Pf growth 96h
Cc1csc(N2CCN(c3cc4c(cc3Cl)nc(-c3ccncc3)n4CCCN3CCCC3)CC2)n1	?	-16%	-2%	-16%	3.7µM*
COc1ccc(NC(=O)N(CCN2CCCC2)Cc2cc3cc(OC)c(OC)cc3[nH]c2=O)cc1	9.3µM*	-29%	0%	-4%	?
Cc1ccc(C(=O)COC(=O)C(C)N2C(=O)C3C4CCC(C4)C3C2=O)cc1C (stereo not given)	-2%	-24%	5%	-1%	36%
Cc1scc(C(=O)N/N=C/c2ccco2)c1C	147%	?	-3%	43%	85%
Cn1c2ccccc2c(=O)c2c(=O)n(C3CCCCCC3)c(C3CCCCC3)nc21	8.3µM*	-3%	6%	6%[11.6 µM]	10µM*
Cc1ccc(NC(=O)CCN2CCOCC2)cc1C	19%	0%	-3%	-1%	0.93µM*
C=C1C(=O)O[C@H]2[C@H]1[C@@H](O)CC(=C)[C@@H]1CC(=O)[C@@H](C)[C@H]21	?	22µM*	1%	-2%	?
O=C(COC(=O)c1ccc(-c2ccc([N+](=O)[O-])cc2)o1)NC(=O)NC1CCCCC1	17%	40µM*	5%	-6%	-22%
Cc1ccc(-c2cc3c(nn2)-c2ccccc2C3=O)cc1	0.52µM*	-17%	-10%	-11%	0.37µM*
O=C(NC1CCCC1)C1C(c2ccccc2)=Nc2ccccc2N1C(=O)c1cc(Cl)cc(Cl)c1 (stereo not given)	/	/	/	0%	/
O=C(c1cccs1)N1CCN(Cc2ccccc2)CC1	2%	0%	2%	-11%	18%
CCn1c2ccccc2c2cc(NC(=O)c3ccco3)ccc21	13µM*	-18%	-54%	-12%	/
CC(C)CC(=O)Nc1nnc(SCC(=O)NCc2ccc3c(c2)OCO3)s1	?	9%	/	21%	?
CC1CCCCC1NC(=O)C(C)N1C(=O)c2ccccc2C1=O (stereo not given)	-2%	-9%	/	12%	-24%
O=S(=O)(Nc1ccccc1)c1ccc(NS(=O)(=O)c2c(F)cccc2F)cc1	0%	-6%	-4%	8%	8%
O=S(=O)(c1ccc(NC(=S)NC2CC2)cc1)N1CCOCC1	23%	16µM*	1%	-2%	-10%
CC1=C(C(=O)N(C)C)C(c2ccc(N3CCOCC3)cc2)NC(=O)N1 (stereo not given)	18%	-18%	/	15%	42%
CC(C)CC(COCc1ccc(F)cc1)N1CCN(C(=O)c2cccc(C(F)(F)F)c2)CCC1=O (stereo not given)	?	-11%	-14%	5%	13µM*
CNc1nc(N/N=C/c2cc3c(cc2[N+](=O)[O-])OCO3)nc(Nc2ccccc2)n1	2.6µM*	-2%	/	-3%	-13%
CSCC[C@H](NC(=O)[C@@H]1Cc2ccccc2CN1)C(=O)Nc1ccc2c(c1)OCO2	9.3µM*	-14%	5%	76%	?
CCCCNc1nc(Oc2ccc(=O)n(C)n2)nc(N2CCOCC2)n1	/	2%	/	/	/
Cc1ccc(C2=NC(C(F)(F)F)(C(F)(F)F)c3c(n(-c4ccc(F)cc4)c(=O)[nH]c3=O)N2)cc1	?	5%	0%	-1%	?
O=C(CN1C(=O)CCn2nc(-c3ccccc3)cc21)NCc1ccc(F)cc1	/	12%	/	/	/
CC(C)c1ccc2c(c1)C1(NN=C(c3ccccc3)S1)C(=O)N2 (stereo not given)	3.3µM*	-28%	-9%	?	?
CCn1cc(/C=C/C(=O)Nc2ccn(Cc3c(F)c(F)cc(F)c3F)n2)cn1	?	4%	2%	-13%	13µM*
SMILES	Pf growth 48h	Sm TGR inh	NS1 inh	AMA1-RON2 inh	Pf growth 96h
CN(CC1CCOCC1)C(=O)CC1C(=O)NCCN1Cc1ccc(Cl)c(F)c1 (stereo not given)	7%	28µM*	-2%	0%	11%
COc1ccc(S(=O)(=O)N2CCC(C(=O)Nc3cc(C(F)(F)F)ccc3Cl)CC2)cc1	/	-7%	/	/	/
O=C(O)c1ccc(C[n+]2c(-c3ccccc3)csc2Nc2ccccc2)cc1	14%	-19%	6%	-7%	19%
O=C(Nc1noc2ccccc12)c1c(F)cccc1F	/	8%	/	/	/
Nc1cc(OC(=O)c2ccco2)nn1S(=O)(=O)c1ccc(F)cc1	20%	32µM*	-21%	-16%	/
COc1ccc(N(Cc2cccs2)C(=O)c2ccccc2C)cc1	/	4%	/	/	/
COc1ccc(-n2cc(CN3CCC(OC)CC3)c(-c3cccc(F)c3)n2)cc1	10µM*	8%	6%	7%	25%
O=C(CC(Nc1ccccc1)c1ccc(F)cc1)c1ccccc1 (stereo not given)	10%	4%	13%	-10%	2.6µM*
O=C(Nc1ccccn1)C(c1ccccc1)c1ccccc1	/	/	/	11%	/
CCCOc1ccc(/C=N/NC(=O)c2ccc3c(c2)OCO3)c(OCCC)c1	5.9µM*	-8%	10%	0%	?
O=C(CNC1CCCCC1)Nc1ccc([N+](=O)[O-])cc1C(=O)Nc1ccccc1F	?	-2%	1%	83%	?
CCN(C(=O)c1ccc(NC(=O)c2ccco2)cc1)c1ccccc1	?	-1%	3%	6%	9.3µM*
Cc1ccc(CNS(=O)(=O)c2ccc(C(F)(F)F)cc2)n1C	?	16µM*	6%	17%	-5%
CCOC(=O)[C@]12Cc3c(cc(OC)c(OC)c3OC)[C@H]1N(Cc1ccccc1)C(=O)c1cc(OC)ccc12	/	/	/	-6%	/
Cc1csc(N(C(=O)c2cccc(S(=O)(=O)N(C)C)c2)c2ccccc2)n1	-17%	-12%	-13%	29%	8.3µM*
O=C(/C=C/C=C/c1ccccc1)c1ccco1	144%	10µM*	-11%	-10%	13%
O=C1CN(C(=O)COC(=O)c2ccc([N+](=O)[O-])o2)c2ccccc2N1	-6%	45µM*	/	-3%	4%
N/C(=N\O)c1cccc(CS(=O)(=O)c2ccccn2)c1	13%	1%	-1%	-17%	-4%
Nc1c(N(Cc2ccco2)C(=O)COc2ccc(Cl)cc2)c(=O)[nH]c(=O)n1Cc1ccccc1	/	/	/	7%[11.6 µM]	/
CCOC(=O)C1=C(C)N(C)C(=S)NC1c1ccc(Cl)cc1Cl (stereo not given)	-17%	4%	6%	14%[11.6 µM]	15µM*
O=C(OC(C(=O)Nc1ccc(Cl)cc1C(F)(F)F)c1ccccc1)c1c(Cl)cccc1Cl (stereo not given)	12µM*	6%	-6%	-1%	0%
Cc1cc(C)nc(Sc2ccc([N+](=O)[O-])cc2[N+](=O)[O-])n1	5.9µM*	-20%	10%	-7%	-14%
CCC(C)(C)n1nnnc1C(C(C)C)N(CCCO)Cc1cc2cc(C)ccc2[nH]c1=O (stereo not given)	?	-7%	-7%	2%	13µM*
O=C(N/N=C\c1ccc([N+](=O)[O-])o1)c1cncc(Br)c1	?	35µM*	-55%	-3%	?
